# Hit rate of the full screen: of about 52,000 compounds, about 4,300 (8.3%) were called active. Shown is part of a subset that was picked to be rich in actives. Unmarked numbers belong to inactive results. Rule as the data show it: active = survival mostly below about 52% (no sharp cut-off); inactive = mostly above about 56%.
# Tested on: DeltatarO mutant
# Test: S. aureus survival, RN4220 and DeltatarO strains – OD600, teichoic acid synthesis inhibitors, primary screen (AID 463173)
# Settings: S. aureus RN4220 wild type/DeltatarO growth, OD600, 18 h, stronger effect = lower value, screened at 18.75 µg/mL (by protocol)
row,Compound,survival
1,CCC(C(=O)Nc1cc(Cl)ccc1OC)n1nc(-c2ccccc2)ccc1=O (stereo unspecified),24% (active)
2,CCN(CC)CCC(=O)c1ccc(OC(C)C)cc1,92%
3,Cc1ccc(C(=O)c2oc3ccccc3c2NC(=O)COc2ccccc2C)cc1,95%
4,COc1cccc(N2CC(NC(=O)CCCc3ccccc3)CC2=O)c1 (stereo unspecified),69%
5,CCCN(C(=O)c1cc2c(Cl)nc3ccccc3c2s1)c1cccc(C)c1,31% (active)
6,COc1ccc(OCC(=O)N2CCc3ccccc3C2)cc1,80%
7,COc1ccc(CN2CCN(c3ncnc4sc5c(c34)CCCC5)CC2)cc1F,33% (active)
8,CCS(=O)(=O)N1CCc2cc(C(=O)Nc3cccc(NC(C)=O)c3)ccc21,42% (active)
9,Cc1cccc(Cn2c(CN3CCCC(C)C3)nc3c2c(=O)n(C)c(=O)n3C)c1 (stereo unspecified),73%
10,CCOc1ccccc1NC(=O)Cn1nnc2sc3c(c2c1=O)CCC(C(C)(C)C)C3 (stereo unspecified),106%
11,CC(C)CNCC1OCc2ccccc2CO1,98%
12,COc1ccc(-c2nnn(CC(=O)Nc3sc4c(c3C#N)CCCC4)n2)cc1,98%
13,CCOc1ccc(C(=O)Nc2ccc3c(c2)OCCO3)cc1Br,37% (active)
14,COc1cccc(COC(=O)c2ccc(-c3nnn(Cc4cccc(OC)c4)n3)cc2)c1,67%
15,CCCCN(C)C(=O)C1CCC(Cn2c(=O)[nH]c3ccsc3c2=O)CC1 (stereo unspecified),0% (active)
16,Cc1ccc(-n2ncc(C(=O)NCc3ccccn3)c2C2CCN(C(=O)OC(C)(C)C)CC2)c(C)c1,63%
17,Cc1ccc(NC(=O)c2cc3c(Cl)nc4ccc(C)cc4c3s2)c(Cl)c1,68%
18,O=C(NCCO)c1nc2ccccc2s1,73%
19,Cc1ccc(CN2CCSc3ccc(C(=O)N4CCN(c5cccc(C)c5C)CC4)cc32)cc1,27% (active)

row,Compound,survival
1,O=C(c1ccc2c(c1)OCO2)c1cn(Cc2ccc(F)cc2)c2ccccc2c1=O,68%
2,CCOc1ccccc1NC(=O)Cc1noc2ccc(C)cc12,48%
3,COc1ccccc1N1CCN(C(=O)CCS(=O)(=O)c2cc(Br)cc3c2N(C(=O)C2CC2)CC3)CC1,83%
4,O=C(NCCC1=CCCCC1)c1ccc2c(c1)sc1nc(-c3ccc(F)cc3)cn12,63%
5,Cc1ccc(NC(=O)CCS(=O)(=O)c2cccc3nonc23)c(C)c1,99%
6,CC(C)(C)OC(=O)N1CCC(c2c(C(=O)NCc3ccccn3)cnn2-c2ccccc2Cl)CC1,-4% (active)
7,O=C(NCC(c1ccccc1)c1ccccc1)c1nn(-c2ccccc2F)nc1CO,104%
8,Cc1cccc(CN2C(=O)c3ccccc3Sc3ccc(C(=O)NCc4cccs4)cc32)c1,93%
9,Cc1ccc(C)c(NC(=O)Cn2cc(S(=O)(=O)c3ccc(F)cc3)c(=O)c3cc(F)ccc32)c1,87%
10,Cn1c(SCC(=O)N2c3ccccc3Sc3ccccc32)nnc1-c1ccco1,77%
11,Nc1n[nH]c(N)c1N=Nc1ccc(Cl)cc1,64%
12,O=[N+]([O-])c1ccc(S(=O)(=O)N2CCn3cccc3C2c2ccc(Br)cc2)cc1 (stereo unspecified),75%
13,CCn1cc(C(=O)NCc2ccccc2)c(=O)c2cc(S(=O)(=O)N3CCc4ccccc4C3)ccc21,73%
14,Cc1ccc(Cn2c(=O)n(CCCCC(=O)NCCc3ccc(Cl)cc3)c(=O)c3ccccc32)cc1,96%
15,COc1cccc(C(=O)CN2C3=NCCN3c3ccccc32)c1,106%
16,COc1ccc(N2CCN(c3nc(-c4ccccc4F)nc4ccccc34)CC2)cc1,88%
17,COc1ccc(-c2cc(C(=O)Oc3ccc(C)c(C)c3)c3ccccc3n2)cc1,40% (active)
18,COc1ccccc1CNC(=O)CCNS(=O)(=O)c1cccc2nsnc12,64%
19,CCOc1ccc(NC(=O)CCCc2nnc3n(C)c(=O)c4sccc4n23)cc1,78%

row,Compound,survival
1,Cc1ccc(NS(=O)(=O)c2ccc3nc(-c4ccccc4)[nH]c3c2)c(Cl)c1,76%
2,Cn1c(C(=O)NCc2cccc(Cl)c2)cc2oc3ccccc3c21,85%
3,CCCC(=O)Nc1cc(C)c(O)c(-c2nc3ncccc3o2)c1,91%
4,O=C(Cn1c(=O)n(Cc2ccc3c(c2)OCO3)c(=O)c2ccc(C(=O)NC3CCCCC3)cc21)Nc1ccccc1F,76%
5,CCCOc1ccc(C2c3c(-c4ccccc4O)n[nH]c3C(=O)N2Cc2cccnc2)cc1 (stereo unspecified),3% (active)
6,COc1cc(-c2noc(-c3ccc(NCc4ccco4)c([N+](=O)[O-])c3)n2)cc(OC)c1OC,49% (active)
7,Cn1c(=O)c2c(-c3ccc(Cl)cc3)n(Cc3ccccc3)cc2n(C)c1=O,40% (active)
8,CCc1cnc2c(c1SCc1cc(OC)cc(OC)c1)c(=O)n(C)c(=O)n2C,75%
9,COc1ccc(NC(=O)C2CCN(c3ccc(Sc4ccc(C)cc4)nn3)CC2)cc1,74%
10,Cc1cc(Nc2ccccc2C)c2cccc(C)c2n1,62%
11,CCOC(=O)C1CCC(CN(Cc2ccc(OC)cc2)S(=O)(=O)c2ccc(F)c(C(=O)Nc3c(C)cccc3C)c2)CC1 (stereo unspecified),83%
12,CCN(CCCNC(=O)c1cc2c(=O)[nH]c3ccc(C)cc3c2s1)c1ccc(C)cc1,68%
13,CC(CNC(=O)c1ccc2nc(Cc3ccccc3)oc2c1)c1ccccc1 (stereo unspecified),70%
14,CC1CCN(C(C(=O)O)c2ccccc2)CC1 (stereo unspecified),98%
15,CCOc1ccc(-n2nc(CO)c(C(=O)NCc3ccc(Cl)cc3)n2)cc1,43% (active)
16,CCN(CC)c1ccc(C2C(C(=O)Nc3ccccc3C)=C(C)Nc3ncnn32)cc1 (stereo unspecified),99%
17,CN1/C(=C/C(=O)C2CCC2)Sc2ccccc21,56%
18,O=C(NCCS(=O)(=O)N1CCN(c2ccccc2F)CC1)C1CC(=O)N(c2ccc(F)cc2)C1 (stereo unspecified),90%

# Source: PubChem BioAssay AID463173 (ICCB-Longwood Screening Facility, Harvard Medical School, 2010)
